Unmarked numbers belong to inactive results. Activity calls are given as the source filed them. Calls come from the whole dose curve; as a rule, active = well fitted activation curve with a large enough effect in the repeat runs; inconclusive = weak or mixed curves; inactive = flat fitted curve, though single readings scatter.
Molecular target: KiSS-1 receptor (Homo sapiens) (UniProt Q969F8)
Test: Human kisspeptin (KISS1R) small molecule agonists, calcium flux assay in KISS1R-HEK293 cells (AID 1920064)
Details: KISS1R-HEK293, calcium flux fluorescence, agonist; series mostly up to 76.8 µM; activation: at the top concentration
Text: National Center for Advancing Translational Sciences [NCATS]
Division of Preclinical Innovation [DPI]
U.S. Environmental Protection Agency [EPA]
National Institutes of Environmental Health Sciences [NIEHS]
National Toxicology Program [NTP]
U.S. Food and Drug Administration [FDA]
Kisspeptin and its receptor KISS1R play key roles in mammalian reproduction due to their involvement in the onset of puberty and control of the hypothalamic-pituitary-gonadal axis such as regulates GnRH release from the hypothalamus. The kisspeptin/KISS1R system also plays a direct role in peripheral organs (including the ovary, testis, uterus, and placenta) and is implicated in reproductive diseases such as miscarriage and polycystic ovary syndrome (PCOS). Abnormal KISS1R activity is associated with abnormal puberty, infertility, endometriosis, and hormone-dependent tumors. The KISS1 receptor (KISS1R, also called GPR54), a G-protein-coupled receptor (GPCR), acts (through phospholipase C) to increase intracellular inositol trisphosphate and then release intracellular calcium stores. Cell-based KISS1R-HEK293 assay is using HEK293 cells that have been genetically engineered to express the human KISS1R, which activity can be measured by calcium signaling. A compound/drug can activate (agonist) KISS1R that can be monitored by levels of intracellular calcium.
KISS1R-HEK293 cells developed by Codex Corp contain human KISS1R gene, which was stably integrated into HEK 293 cells. The compound activation can be detected by fluorescence intensity via calcium flux assay. This cell line has been used to screen the Tox21 10K compound library to identify agonists of KISS1R.
KISS1R-Hek293 cells were dispensed at 1500 cells/4uL/well in 1536-well black wall/clear bottom plates using a multidrop dispenser. After the assay plates were incubated at a 37 C/5% CO2 incubator for 18 hours, 4 microL of Calcium Dye Solution was added to each well. The plates were incubated at 37 C for 1 hour. And then 23 nL of compounds dissolved in DMSO, positive controls, or DMSO only was transferred to the assay plate by a pin tool station. The fluorescence intensity in the plates was measured using FDSS 7000EX kinetic plate reader with a filter set of Ex/Em=480/540 for 3 min at 1 sec intervals. Each test compound was measured at 15 concentrations and in triplicates.
% is set by controls: 0 for no effect and ±100 for the full control effect.

KiSS-1 receptor (Homo sapiens), sequence (Q969F8 whole entry, looked up): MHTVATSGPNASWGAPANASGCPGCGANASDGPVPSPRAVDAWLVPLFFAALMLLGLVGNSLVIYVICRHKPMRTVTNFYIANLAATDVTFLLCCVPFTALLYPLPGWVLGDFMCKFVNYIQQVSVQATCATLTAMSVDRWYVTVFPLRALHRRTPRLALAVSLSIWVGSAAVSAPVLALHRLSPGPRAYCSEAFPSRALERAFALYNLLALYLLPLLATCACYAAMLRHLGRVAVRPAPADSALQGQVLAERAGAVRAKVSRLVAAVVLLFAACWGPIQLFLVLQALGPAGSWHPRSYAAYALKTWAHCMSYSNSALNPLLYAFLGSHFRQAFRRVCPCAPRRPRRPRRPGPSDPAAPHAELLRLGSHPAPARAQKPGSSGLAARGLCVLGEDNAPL

SMILES | activation | Potency
CC(C)CCCC(C)CCO (stereo not given) | -0.0266% | –
CCOC(=O)C(C)Oc1ccc(Oc2cnc3cc(Cl)ccc3n2)cc1 (stereo not given) | – | inactive
CC(CCC(=O)O)C(=O)O (stereo not given) | 0.135% | –
CCCN1CCCC[C@H]1C(=O)Nc1c(C)cccc1C | -0.579% [at 35.3 µM] | –
CC(C)CCCCCOC(=O)CS | -3.48% | –
CCSC(=O)N(CC(C)C)CC(C)C | -3.02% | –
CCCCCCCCN(C)C | 0.886% | –
CC/C=C\CCOC(=O)C(C)C | -1.18% | –
COC(C)(C)CCO | -4.07% | –
CCCCCCCCSCC | 0.222% | –
CCc1ccccc1O | – | inactive
CC1(C)[C@H]2CC[C@]1(C)[C@H](O)C2 | 0.409% | –
Cc1cc(C)c(C)c(O)c1 | 2.02% | –
O=C(O)c1cc2ccccc2cc1O | – | inactive
CC(C)(C)OC(=O)c1cccc(N)c1 | 9.24% | –
CCOc1ccc(Cc2nccc3cc(OCC)c(OCC)cc23)cc1OCC | 3.24% [at 35.3 µM] | –
C1CCCC1 | 3.91% | –
C1CCCCC1 | -3.73% | –
Cc1c(N)cccc1C(F)(F)F | 0.657% [at 35.3 µM] | –
CC(=O)c1ccc(O)c(C(N)=O)c1 | -0.892% [at 35.3 µM] | –

SMILES | activation | Potency
CC(C(=O)O)c1cccc(C(=O)c2ccccc2)c1 (stereo not given) | – | inactive
CCC/C=C/C=O | – | inactive
C1CCSC1 | -2.19% | –
C=C1C[C@H]2[C@@H]3C=C(C)C4=CC(=O)CC[C@]4(C)[C@H]3CC[C@]2(C)[C@@]1(OC(C)=O)C(C)=O | – | inactive
O=S(=O)(O)c1cccc(S(=O)(=O)O)c1 | 1.21% | –
CCCCCCCC/C=C\CCCCCCCC(=O)OCCCC | 1.04% [at 15.8 µM] | –
CC[C@H](C)[C@H](N)C(=O)O | 2.46% [at 35.3 µM] | –
OCCNCCO | – | inactive
O=C(O)c1ccc(C(=O)O)c(C(=O)O)c1 | – | inactive
N#CC1(c2ccc(F)cc2)CCC(=O)CC1 | 2.8% [at 35.3 µM] | –
O=C1CCCCCCCCCCCCCCCO1 | -1.62% | –
NC(=O)NC1N=C([O][Al])NC1=O (stereo not given) | 0.515% [at 35.3 µM] | –
CN1CCc2cccc3c2[C@H]1Cc1ccc(O)c(O)c1-3 | – | inactive
O=CC1CC=CCC1 (stereo not given) | -0.251% | –
O=Cc1ccc(F)cc1 | 0.399% | –
CC(=O)CC/C=C(\C)CC/C=C(\C)CC/C=C(\C)CCC=C(C)C | 1.57% [at 35.3 µM] | –
Oc1ccc(/C=C/c2cc(O)cc(O)c2)cc1 | – | inactive
CC(=O)OCc1ccccc1 | – | inactive
CC(S)C(=O)NCC(=O)O (stereo not given) | -0.18% [at 35.3 µM] | –
Cc1ccc2c(c1)OCC(=O)CO2 | -0.535% | –

— PubChem BioAssay (Tox21)
